This is a sample that favours compounds with a hit; in the whole collection about 1.9% have one here.
Abeta yeast res: compounds reversing amyloid beta toxicity in yeast; yeast expressing A-beta42, growth rescue, OD600, 48 h; response scale: 0% DMSO, 100% iron-clioquinol control; Potency, µM (top dose mostly 46.1 µM), hits mostly activators; 410,000 compounds, 0.063% hits; AID 1347071; note: nearly all actives have a fitted effect of over 55% in size
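Growth rescue measured by 600 nm absorbance after 48 h yeast culture at 30 C with compound. Values normalized between DMSO and an equimolar ferric chloride plus clioquinol control.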
TDP43 rescue: inhibitors of TDP-43 toxicity in yeast | TDP-43 expressing yeast growth rescue, BacTiter-Glo, 24 h | Potency, µM (highest dose often 46.1 µM), most hits filed as activators | 410,000 compounds, 1.8% hits | AID 652104; note: nearly all actives have a fitted effect of over 50% in size
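Growth rescue of TDP-43-toxic yeast measured as ATP luminescence (BacTiter-Glo). Cells grown to mid-log in raffinose, induced in galactose at OD600=0.02, exposed to compound 24 hr at 30 deg C.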
PTHR1 ag: activates the human parathyroid hormone receptor PTHR1; Q03431; HEK293 GP2 PTHR1 cells, GloSensor cAMP luminescence, 1 h; Potency, µM (doses to about 115 µM), usual class: activators; 410,000 compounds, 0.075% hits; note: nearly all actives have a fitted effect of over 55% in size
Target sequence (Q03431 whole entry, looked up): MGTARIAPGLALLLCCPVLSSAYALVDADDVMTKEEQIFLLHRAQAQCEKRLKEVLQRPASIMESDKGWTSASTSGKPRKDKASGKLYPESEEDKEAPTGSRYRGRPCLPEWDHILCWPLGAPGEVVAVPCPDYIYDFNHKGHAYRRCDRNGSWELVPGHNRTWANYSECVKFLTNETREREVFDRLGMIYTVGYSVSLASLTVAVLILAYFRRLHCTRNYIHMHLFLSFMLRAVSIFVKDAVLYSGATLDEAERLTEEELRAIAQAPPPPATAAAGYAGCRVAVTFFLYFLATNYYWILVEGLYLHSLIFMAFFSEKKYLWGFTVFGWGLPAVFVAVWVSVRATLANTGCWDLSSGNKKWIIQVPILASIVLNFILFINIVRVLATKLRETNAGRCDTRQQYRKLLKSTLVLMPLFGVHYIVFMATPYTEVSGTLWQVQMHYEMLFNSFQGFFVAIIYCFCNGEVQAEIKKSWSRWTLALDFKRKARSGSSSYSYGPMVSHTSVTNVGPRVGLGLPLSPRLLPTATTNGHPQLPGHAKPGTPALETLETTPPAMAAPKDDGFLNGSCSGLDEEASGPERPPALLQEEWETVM
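HEK-293-derived GP2 cells expressing PTHR1 and a GloSensor cAMP reporter, 3,000/well, plated overnight, given luciferin plus IBMX (each 0.5 mM as added) for 1 h at 37 °C, then compound for 1 h at 37 °C. Luminescence was read after 15 min at room temperature.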
aSyn rescue: alpha-synuclein toxicity inhibition in yeast | Potency, µM (series often up to 46.1 µM), hits mostly activators | 370,000 compounds, 0.14% hits | Yeast expressing alpha-synuclein, growth rescue, BacTiter-Glo, 24 h | AID 652106; note: nearly all actives have a fitted effect of over 65% in size
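Rescue of yeast growth: cells expressing toxic alpha-synuclein, induced in galactose at OD600 0.02, incubated with compound 24 h at 30 C. ATP luminescence quantified growth; inhibitors of toxicity appear as activators.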
FUS suppressor: suppressors of FUS proteinopathy in yeast; Potency, µM (top dose mostly 76.6 µM), hits mostly activators; S. cerevisiae FUS-expressing, growth rescue, OD600, 24 h; 390,000 compounds, 0.24% hits; AID 1347120; note: nearly all actives have a fitted effect of over 55% in size
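Yeast FUS proteinopathy model; galactose-induced FUS (2%), starting OD 0.005. Cpds in dilution series, 24hr, 30C, 99% humidity. Abs 600 nm growth. Pos ctrl CP55940 (top 92uM final); neg ctrl DMSO.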
LDHA inh: LDHA (human) enzyme inhibition. P00338. purified LDHA, NADH/diaphorase-resazurin fluorescence; stronger effect = lower value. activity change, % (values are at about 110 or 230 µM). 480,000 compounds, 0.15% hits. AID 1347041; in the data active = activity change below about -30%; inconclusive = mostly about -25% to -30%
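Remaining NADH was detected by diaphorase (0.133 mg/mL) converting 37 µM resazurin to fluorescent resorufin, read at 0 and 20 minutes. The preceding 5-minute room-temperature reaction used 2 nM LDHA, 0.2 mM sodium pyruvate and 0.06 mM NADH at pH 7.4.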
Numbers stand for hits; - = inactive; ? = inconclusive; . = no result shown. Unless noted, calls come from the whole dose curve; as a rule, active = well fitted curve in the direction sought with a large enough effect; inconclusive = small, poorly fitted or top-dose-only effect, or another doubt; inactive = no such curve, though single readings can be large; an effect the other way counts as inactive or inconclusive.

SMILES | Abeta yeast res | TDP43 rescue | PTHR1 ag | aSyn rescue | FUS suppressor | LDHA inh
Cc1ccc2onc(CC(=O)Nc3cc(F)ccc3F)c2c1 | - | 10µM | - | . | - | -
COc1cccc(N2CCN(C(=O)c3cc4c(OC)c(OC)c(OC)cc4[nH]3)CC2)c1 | - | - | - | - | - | -
Cc1oc(-c2ccccc2)nc1CNC(=O)c1ccccc1 | . | . | . | . | . | -
COc1cccc(C(=O)Nc2c(C(=O)NC(C)(C)C)oc3ccccc23)c1 | - | 18µM | - | . | - | -
COc1cccc(C(O)c2nc(-c3ccc(Cl)cc3)cs2)c1 (stereo not given) | ? | 12.6µM | - | - | - | -
Cc1nc(C)c(-c2csc(Nc3ccccc3C)n2)s1 | . | . | . | . | . | -
COc1ccc(-c2nc(C)c(CCNC(=O)c3ccccc3Br)s2)cc1OC | - | 11.2µM | - | . | - | -
CC(C)(C)S(=O)N1Cc2cc(C(=O)NCc3ccc(Oc4ccccc4)cc3)nc(-c3cccc(-c4cc5ccccc5o4)c3)c2[C@@H]1CCO (stereo not given in full) | - | 22µM | - | - | 32µM | -
CC1CC(=O)c2c(cc3c(-c4c(O)cc(O)c5c(O)c6c(cc45)OC(C)CC6=O)c(O)cc(O)c3c2O)O1 (stereo not given) | - | 35.5µM | - | - | - | -
O=C(CCCC(=O)OCC(Cl)=C(Cl)Cl)Nc1ccc(F)cc1 | - | 16µM | - | - | - | -
COCCNC(=O)c1ccc2c(c1)N(Cc1c(F)cccc1Cl)C(=O)c1ccccc1S2 | - | - | - | . | ? | -
O=C(Cn1ccc2ccc(Cl)cc21)Nc1ccc(O)cc1 | . | . | . | . | . | -
COc1ccccc1NC(=O)Cc1coc2cc(C)ccc12 | - | 11µM | - | - | - | -
CCCCCCCCOC(=O)c1cc([N+](=O)[O-])c(Sc2ncnc3nc[nH]c23)c([N+](=O)[O-])c1 | - | 13µM | - | - | . | -
COc1ccc(-c2nc(C#N)c(NCCc3ccc(F)cc3)o2)cc1 | . | . | . | . | . | -
O=C(/C=C/c1cccs1)NC(=S)NNC(=O)Cc1cccs1 | ? | 11.2µM | - | ? | - | -
CC(C)(C)C1CCC(=C(C#N)C(N)=O)CC1 (stereo not given) | . | . | . | . | . | -
CCOC(=O)N1CCN(CC(=O)Nc2oc3ccccc3c(=O)c2-c2ccc(C)cc2)CC1 | . | . | . | . | . | -
CCCOc1ccc(C(=O)NNC(=S)NC(=O)c2ccccc2)cc1 | - | ? | - | - | - | -
CCC(=O)c1cc2c(cc1NC(=O)c1ccccc1F)OCCO2 | - | - | - | - | - | -
N#CCCN1CCN(c2ccc(NS(=O)(=O)c3ccccc3Cl)cc2C(=O)O)CC1 | . | . | . | . | . | -
Cc1c(CCNC(=O)Cc2ccccc2)sc2nc(-c3ccc(F)cc3)nn12 | - | 10µM | - | . | - | -
Cc1nc2cc(C(=O)NCCC3=CCCCC3)ccc2n1-c1ccc(Br)cc1 | - | ? | - | . | 25.1µM | -
Cc1ccc(NC(=O)CCSc2nnc(C)s2)cc1 | - | - | - | - | - | -
Fc1cccc(NCc2cccn2-c2nnc(N3CCOCC3)s2)c1 | - | - | - | 22.4µM | - | -
SMILES | Abeta yeast res | TDP43 rescue | PTHR1 ag | aSyn rescue | FUS suppressor | LDHA inh
CCC(=O)c1ccc(OCC(=O)N(Cc2nnc(-c3ccccc3Cl)o2)C2CC2)cc1 | - | - | - | - | - | -
CCCCNC(=O)C[C@@H]1C[C@@]2(C(=O)OCC)CCCC=C2N(CCC2=CCCCC2)C1=O | - | 35µM | - | - | - | -
Cc1cccc2sc(N(Cc3cccnc3)C(=O)Cc3ccccc3)nc12 | - | 13µM | - | . | - | -
Cc1ccc(-c2noc3ncnc(NC4CCCCC4)c23)cc1 | . | . | . | . | . | -
CN(C)CCNC(C(=O)Nc1cccc(S(=O)(=O)N2CCOCC2)c1)c1ccccc1 (stereo not given) | - | - | - | - | - | -
Cc1ccc(C)c2c1[nH]c1ccccc12 | - | 14µM | - | - | - | -
O=C(COC(=O)c1ccccc1Br)NCCc1ccc(F)cc1 | - | 20µM | - | - | . | -
CC(=O)c1ccc(NC(=O)c2nc(-c3ccccc3)n(-c3ccccc3)n2)cc1 | - | 17.8µM | - | . | - | -
Clc1ccc(SCc2cc(N3CCOCC3)nc(-c3ccccn3)n2)cc1 | 13µM | - | - | - | - | -
Fc1ccc(-c2nc3ccc(Cl)cn3c2Cc2ccccc2)cc1 | - | 35.5µM | - | - | - | -
O=C(Nc1nc(-c2ccc3c(c2)OCCO3)cs1)C1CCCC1 | - | 11.2µM | - | - | - | -
COc1cc(/C=N/O)cc(I)c1O | . | . | . | . | . | -
COc1ccc(C(=O)NC(=S)Nc2ccccc2N2CCCCC2)cc1[N+](=O)[O-] | ? | 15.8µM | - | - | ? | -
Cc1ccc(C(C(=O)NC2CCCCC2)N(C)c2ccccc2)cc1 (stereo not given) | . | . | . | . | . | -
CC(Cc1c[nH]c2ccccc12)NC(=O)C1CCN(c2nc(Cl)nc3nc[nH]c23)CC1 (stereo not given) | . | . | . | . | . | -
N/C(=N\OC(=O)Cc1cccs1)c1cccc([N+](=O)[O-])c1 | - | 11µM | - | - | - | -
CC1CCCC(C)N1C(=O)CSc1nc2ccccc2s1 (stereo not given) | - | 7.9µM | - | . | - | -
COc1ccc2cc(CN(C)C(=O)CNC(=O)c3ccccc3Cl)ccc2c1 | . | . | . | . | . | -
Cc1ccc(Sc2c(O)c3ccccc3n(C)c2=O)cc1 | ? | 3.16µM | - | - | - | -
O=[N+]([O-])c1nn(-c2ccc3c(c2)OCCO3)n(O)c1=NCc1ccc(F)cc1Cl | - | 22.4µM | - | - | - | -
COc1cccc(CN)c1OCC(C)C | . | . | . | . | . | -
COc1ccccc1CNC(=O)C1=C(c2ccccc2)c2cc(Cl)ccc2S(=O)(=O)N1C | . | . | . | . | . | -
Cc1ccsc1/C=C(\C#N)C(=O)NC1CC1 | . | . | . | . | . | -
O=C1CCCN1CCCNCC(=O)N1c2ccccc2Sc2ccccc21 | - | - | - | - | - | -41
CCOc1ccc(-c2[nH]ncc2-c2ccc(Cl)cc2)c(O)c1 | - | 35µM | - | - | - | -
SMILES | Abeta yeast res | TDP43 rescue | PTHR1 ag | aSyn rescue | FUS suppressor | LDHA inh
CCc1ccccc1Nc1nc2ccccc2c2nncn12 | - | 18µM | - | . | - | -
CC(C)NCc1cccc(OCc2ccccc2)c1 | . | . | . | . | . | -
O=c1oc2c(CN3CCCC3)c(O)ccc2cc1-c1ccccc1 | - | - | - | . | - | -
CCn1c2ccccc2c2cc(/C=N/n3cn[nH]c3=S)ccc21 | - | 16µM | - | - | - | -
Cc1ccc(C(=O)O/N=C(\N)c2cccnc2)cc1[N+](=O)[O-] | - | - | - | - | - | -
O=C(c1cccs1)N1C[C@@H](O)[C@H](n2cc(C3CC3)nn2)C[C@@H]1c1ccc(Cl)cc1 | - | ? | - | - | - | -
Fc1ccc2[nH]c(-c3cccs3)cc2c1 | ? | 20µM | - | . | - | -
CCc1nc2c(OC)cccn2c1N(C)C(=O)c1ccccc1F | - | - | - | - | - | -

Screens deposited in PubChem BioAssay by National Center for Advancing Translational Sciences (NCATS).
